Results taken from PubChem BioAssay (NCI).
The panel holds about 83,000 compounds, 20% with a hit somewhere; the sample as a whole holds those more often.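 How to read the values: 0–100, growth inhibition (40 = 60% inhibited); 0, no net growth; -100 to 0, cell death (-40 = 40% of starting cells died; -100 = all dead).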 The source made the active and inactive calls.

What follows are compounds tested on LOX IMVI melanoma (assay: NCI-60 one-dose screen, 48 h (100 = growth as untreated, 0 = no growth, -100 = all killed)). Conditions: 10 µM unless noted.
Method: Growth inhibition of the LOX IMVI human tumor cell line is measured as a screen for anti-cancer activity. Cells are grown in 96 well plates and exposed to the test compound for 48 hours. Compounds are tested at a single concentration, which is 10^-5 M for most compounds. The reported endpoint is percent growth (GI% or GIPRCNT), where numbers from 0 - 100% represent growth inhibition, and numbers from -100% - 0 represent cell death. For example, a value of 40 represents 60% growth inhibition. A value of 0 means no net growth occurred over the course of the experiment. A value of -40 indicates 40% of cells at the beginning of the experiment died by the end of the experiment. A value of -100 means all cells are dead at the end of the experiment.
NCI-60 Human Tumor Cell Lines Screen was performed using the standard one-dose NCI protocol, which is described in more detail at https://dtp.cancer.gov/discovery_development/nci-60/default.htm.
Compounds with GIPRCNT values below 10 were considered active. Activity score was based on GIPRCNT using the following formula: […]
Score is 0 for GIPRCNT values of 100 or above, 50 for GIPRCNT values of 0, and 100 for GIPRCNT values of -100.

Row | Compound | growth
1 | CC(C)c1ccc(NC(=O)Nc2ccc(NC(=O)c3ccccc3N)cc2)cc1 | 20.9% (inactive)
2 | COc1ccc2nc3ccccc3c(NCc3ccccc3)c2c1 | -31.1% (active)
3 | COc1ccc(NC(=O)c2sc3nc4c(cc3c2N)CCCC4)cc1 | 35.8% (inactive)
4 | O=C(c1ccc(F)c(Cl)c1)N1c2ccccc2Sc2ccccc21 | 41.2% (inactive)
5 | N#Cc1nc(-c2ccc(F)cc2)oc1S(=O)(=O)N1CCN(c2ccc(F)cc2)CC1 | 10.3% (inactive)
6 | CC(C)c1ccc(-n2c(=S)[nH]c3sc4c(c3c2=O)CCC(=O)C4)cc1 | 43.3% (inactive)
7 | O=C1NC(=O)c2c1c1c3ccccc3[nH]c1c1oc3cc(Br)ccc3c21 | 59.9% (inactive)
8 | Cc1c2cc[nH]c(=O)c2c(C)c2c1[nH]c1ccc(OC(=O)c3ccccc3)cc12 | 13.7% (inactive)
9 | Clc1ccc(-c2nc(-c3c[nH]c4ncccc34)cs2)cc1 | 62.6% [100 µM] (inactive)
10 | CCN1C(=S)N(CC)C2C1NC(=S)N2/N=C/C=C/c1ccccc1OC (stereo not given) | 19% (inactive)
11 | COc1ccc(C2=Nc3c/c(=C\c4c(O)[nH]c5cc(Cl)ccc45)ccc3=N2)cc1 | 90.6% (inactive)
12 | CC1=NN(c2ccc(Cl)cc2)CC1(C)N=O (stereo not given) | 28.1% (inactive)
13 | CC1=C(C(=O)n2c3ccccc3c3ccccc32)C(c2cccc([N+](=O)[O-])c2)C(C(=O)n2c3ccccc3c3ccccc32)=C(C)N1 | 87.1% (inactive)
14 | Nc1c(C(=O)Nc2ccccn2)sc2nc3c(cc12)C(O)CCC3 (stereo not given) | 36.6% (inactive)
15 | C=CC(C)(O)CC/C=C(\CO)C(=O)OC1C(C)OC(O[C@](C)(C=C)CC/C=C(\CO)C(=O)O[C@H]2C[C@@]3(C(=O)OC4OC(CO)C(O)C(O)C4OC4OC(C)C(OC5OC(CO)C(O)C5O)C(OC5OC(CO)C(O)C(O)C5O)C4O)C(CC2(C)C)C2=CCC4[C@@]5(C)CC[C@H](OC6OC(COC7OC(C)C(O)C(O)C7OC7OCC(O)C(O)C7O)C(O)C(O)C6NC(C)=O)C(C)(C)C5CC[C@@]4(C)[C@]2(C)C[C@H]3O)C(O)C1O (stereo not given in full) | -36.7% (active)
16 | CC[C@H](C)[C@H](NC(=O)[C@H](CCCNC(=N)N)NC(=O)[C@H](Cc1c[nH]c2ccccc12)NC(=O)[C@@H](NC(=O)[C@H](CCCCN)NC(=O)[C@H](CCCCN)NC(=O)[C@@H](NC(=O)[C@@H](NC(=O)[C@@H](NC(=O)[C@H](CCCCN)NC(=O)[C@H](Cc1ccccc1)NC(=O)[C@H](CCCCN)NC(=O)[C@H](CCCCN)NC(=O)[C@H](Cc1ccccc1)NC(=O)[C@@H](NC(=O)[C@@H](N)CCCCN)[C@@H](C)CC)[C@@H](C)O)[C@@H](C)CC)[C@@H](C)CC)C(C)C)C(=O)N[C@@H](Cc1ccccc1)C(=O)NCC(=O)N[C@@H](CCCNC(=N)N)C(=O)N[C@@H](Cc1ccccc1)C(N)=O | -11% (active)
17 | C=CC(=O)N1CCN(c2ccc3cccc(NC(=O)c4cnc(C)cn4)c3n2)CC1 | 33.4% (inactive)
18 | COc1ccccc1NC(=O)c1ccc(/C=C/C(=O)c2nccn2C)cc1 | -82.5% (active)
19 | CO[C@H](C(=O)[C@@H](O)[C@@H](C)O)[C@@H]1Cc2cc3cc(O[C@H]4C[C@@H](O[C@H]5C[C@@H](O)[C@H](O)C(C)O5)[C@H](O)C(C)O4)c(C)c(O)c3c(O)c2C(=O)[C@H]1O[C@H]1C[C@@H](O[C@H]2C[C@@H](O[C@H]3C[C@@H](OC)[C@H](O)C(C)O3)[C@@H](O)C(C)O2)C(O)(O)C(C)O1 (stereo not given in full) | 3.54% (active)
20 | COc1ccc(C(c2cc(OC)c(OC)c(OC)c2)N2CCCC2)cc1 (stereo not given) | 73% (inactive)

Row | Compound | growth
21 | CCN(CC)CCOc1ccc(Nc2ncc3cc(-c4ccc(O)cc4)c(=O)n(C)c3n2)cc1 | -11.7% (active)
22 | C=C(c1ccc(C(=O)O)cn1)c1cc2c(cc1C)C(C)(C)CCC2(C)C | 87.3% (inactive)
23 | Cc1ccc(O)c(NC(=O)c2ccc(CNc3ccnc(C(F)(F)F)c3)cc2)c1 | 40.6% (inactive)
24 | O=c1nc(Nc2nc3ccccc3s2)[nH]c(=O)c2ccccc12 | 95.7% (inactive)
25 | CCn1c2ccc(O)cc2c2c(C)c3c[n+](C(C)C)ccc3c(C)c21 | 30.9% (inactive)
26 | Cc1ccc(Nc2nc(-c3ccc(F)cc3)c(C#N)c(=O)n2C)cc1 | 74.3% (inactive)
27 | COc1cc2nc(Nc3cccc(F)c3)nc(Nc3cc(C)[nH]n3)c2cc1OC | -82.3% [20 µM] (active)
28 | N#Cc1c(-c2cccc([N+](=O)[O-])c2)cc(-c2ccc(Nc3nc(Nc4ccc(F)cc4)nc(Nc4ccc(F)cc4)n3)cc2)nc1N | 97.9% (inactive)
29 | CC(=O)c1c(Nc2ccc(F)c(F)c2F)[nH]c2c(F)cc(F)cc2c1=O | 5.66% (active)
30 | CCOC(=O)c1c2c(n3ccccc13)C(=O)c1ncccc1C2=O | 0.56% (active)
31 | N#Cc1c(Nc2ccc(F)cc2)n[nH]c1-c1cccs1 | 95.1% (inactive)
32 | O=C(/C=C/c1ccccc1)Nc1ncc(Cc2ccccc2)s1 | 6.49% (active)
33 | Cc1cc2nc3c4ccccc4n(CCN(C)C)c3nc2cc1C | -63.2% (active)
34 | CCCCCCC(=O)Nc1ncc(Cc2ccc(C)cc2)s1 | 44.1% (inactive)
35 | CCCCCCC(CCCC)COC(=O)c1ccc(Cl)cc1 (stereo not given) | 103% (inactive)
36 | CCN(CC)c1ccc(/C=N\NC(=O)c2cccc(Nc3ccnc(C(F)(F)F)c3)c2)c(O)c1 | -6.15% (active)
37 | COc1cc(N2C(=O)[C@H](c3ccccc3)C2c2ccc(SC)cc2)cc(OC)c1OC (stereo not given in full) | 13.4% (inactive)
38 | Cc1nc2sc(C(=O)Nc3cccc(Cl)c3)c(N)c2cc1C(O)c1ccccc1 (stereo not given) | 45.3% (inactive)
39 | Clc1nn2c(Cn3cnc4c(NCc5ccccc5)ncnc43)nnc2c2ccccc12 | 31.3% (inactive)
40 | C[C@@H]1O[C@@H](O[C@@H]2C[C@H](c3ccc4c(c3O)C(=O)C3=C(C4=O)[C@@]4(O)C(=O)C[C@](C)(O)C[C@@]4(O)C=C3)O[C@H](C)[C@H]2O)C[C@H](O)[C@@H]1O | 91% (inactive)
